# Bioassay records as filed in PubChem.
# In the library only some 3.9% were active in any assay of this set; here they are far more common.
# esBAF inh: blocks esBAF chromatin remodeling in mouse ES cells; AID 602393; Bmi1-luciferase knock-in reporter, 24 h; 100% = twice the neutral-well signal; 350,000 tested, 2% active; reporter increase, % at 12.5 µM; in the data active means activation above about 40%; inconclusive means no clear call, values can overlap the other calls;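 further: 0% = median of the plate's neutral control wells and 100% = double that signal; a rise in the Bmi1 reporter signal indicates esBAF inhibition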
# HSF-1 act: increases HSF-1 driven luciferase reporter signal. activation, % at 9 µM. AID 504408. NIH3T3-HGL HSF-1 luciferase reporter, MG132, 8 h; 100% = twice DMSO control signal. 300,000 tested, 1.7% active;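 active means mean replicate activation of at least 50% with a set share of replicates each reaching 50%; inconclusive means only one of those two conditions met; inactive means mean below 50% and too few replicates reaching it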;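 further: 0% = median of the neutral control wells and 100% = twice that signal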
# MITF act: MITF TRPM1 promoter activation in melanoma cells. SK-MEL-5 TRPM1-promoter luciferase, 24 h; % of positive control, neutral wells = 0. activation, % at 12.5 µM. 300,000 tested, 0.75% active;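 active means mean activation of at least 80% with every replicate also reaching 80%; inconclusive means mean reaches 80% but some replicate falls short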;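 further: 0% = neutral control wells and 100% = parthenolide positive control wells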
# HSF1 inhib: HSF1 inhibition | 300,000 tested, 0.77% active | AID 2098 | activity change, negative = inhibition, % at 7.5 µM (by protocol) | NIH3T3-HGL HSE-luciferase, MG132-induced, luminescence 8 h; hits give low values;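 active means more than half of replicate wells show activity change below -50%, luminescence cut by over half; inconclusive means some wells, but at most half, below -50%; inactive means no replicate well below -50%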;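 further: luciferase reports HSF-1 transcriptional activity via heat shock element; 0% = median of DMSO wells and -100% = zero luminescence signal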
# Wnt act: Wnt/beta-catenin pathway activation | activation, % at 9.35 µM | 300,000 tested, 1.2% active | AID 743398 | Wnt/beta-catenin reporter cell assay, activator, plate reader; in the data active means activation above about 30%, passing the limit was not always enough; inconclusive means no clear call, values can overlap the other calls;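 further: 0% = neutral control wells and 100% = positive control wells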
# The depositor's hits bear a star; ? = inconclusive; nt = no result shown.
SMILES,esBAF inh,HSF-1 act,MITF act,HSF1 inhib,Wnt act
COc1ccc(/C=N/N(C)C2=NCCN2)c(OC)c1OC,-6,-90,nt,-86*,-2
Cc1ccc(C(=O)CSc2nc(C(C)C)nc3ccccc23)cc1,0,25,-6,19,36*
C[C@@H]1CN([C@H](C)CO)C(=O)c2cc(NC(=O)Nc3ccc4c(c3)OCO4)ccc2O[C@H]1CN(C)S(=O)(=O)c1ccc(Cl)cc1,-1,nt,nt,nt,nt
O=C(Nc1nnc(C2CC2)s1)c1cc2ccccc2o1,46*,nt,66,nt,?
CCOC(=O)c1csc(NC(=O)c2ccc(OCC)cc2)n1,nt,25,-12,13,-4
Cc1ccc(NC(=O)CCCNC(=O)c2ccc(Cl)cc2)nc1,52*,12,44,13,7
CCOC(=O)c1sc2nc(N3CCOCC3)c3c(c2c1N)CC(C(C)C)OC3 (centres undefined),nt,3,5,-8,-2
CC1(C)CC(=O)C2=C(C1)Nc1ccccc1NC2c1ccc2c(c1)OCO2 (centres undefined),18,8,nt,1,44*
COC(=O)c1cc(S(=O)(=O)C(C)C)c(S(C)=O)s1 (centres undefined),nt,90*,nt,53,3
O=C(C[C@@H]1CC[C@H]2[C@@H](COC[C@H](O)CN2C(=O)Nc2cccc(F)c2)O1)NCCCN1CCOCC1,6,nt,nt,nt,nt
O=C(C[C@@H]1C=C[C@H](NC(=O)c2cccc(F)c2)[C@H](CO)O1)Nc1nccs1,4,nt,nt,nt,nt
O=C(N[C@@H]1CC[C@@H](CCn2cc(C3(O)CCCC3)nn2)O[C@H]1CO)C1CCCCC1,4,nt,nt,nt,nt
O=C(Oc1c(CN2CCOCC2)cc(Cl)c2cccnc12)c1ccccc1Cl,10,6,-75,-5,1
Brc1ccccc1-n1nnc(-c2cnc3ccccc3c2)n1,?,?,44,30,43*
O=C(C[C@H]1CC[C@H]2[C@@H](COC[C@@H](O)CN2C(=O)c2ccccc2)O1)NCCCN1CCOCC1,-3,nt,nt,nt,nt
C[C@H]1CN([C@@H](C)CO)C(=O)c2cccc(NS(=O)(=O)c3ccccc3)c2O[C@H]1CN(C)Cc1ccc(Cl)c(Cl)c1,-6,nt,nt,nt,nt
Cc1cc(C)nc(Nc2n[nH]c(-c3ccc(C(C)(C)C)cc3)n2)n1,55*,6,20,-12,3
COc1ccc(NC(=O)N(C)C[C@@H]2Oc3c(NS(=O)(=O)c4cccs4)cccc3C(=O)N([C@@H](C)CO)C[C@H]2C)cc1,2,nt,nt,nt,nt
COc1ccc(Cl)c2c1[nH]c1nc(SCc3ccccn3)nnc12,nt,103*,61,43,14
COC(=O)c1c(NC(=O)c2ccc(C)o2)sc2c1CCCCC2,63*,60*,nt,29,52*
CN(C)C(=O)C[C@@H]1CC[C@@H](NC(=O)NC2CCCC2)[C@H](CO)O1,2,nt,nt,nt,nt
Cc1cccc(-c2nc(C#N)c(NC3CCCCC3)o2)c1,62*,33,100*,14,nt
Cn1c(-n2c(-c3ccco3)nc3ccccc3c2=O)nc2ccccc21,49*,36,19,17,8
COc1ccc(C(=O)Nc2ccc3c(c2)OC[C@H](C)NC[C@@H](C)[C@@H](OC)CN(C)C3=O)cc1,-4,nt,nt,nt,nt
Cc1nc([N+](=O)[O-])c(Br)n1CC(=O)c1ccc(Cl)cc1,nt,29,-9,14,nt
SMILES,esBAF inh,HSF-1 act,MITF act,HSF1 inhib,Wnt act
CCc1[nH]nc2c1C(c1ccsc1)C(C#N)=C(N)O2 (centres undefined),-7,53*,-10,16,-3
Cc1cccc(C2c3[nH]c4ccccc4c3CCN2Cc2cnn(-c3ccc(F)cc3)c2)n1 (centres undefined),-11,56*,-24,25,1
CCCSCCCNC(=O)c1ccc(NC(=O)C2=CSCCO2)cc1,55*,-6,8,-3,0
CCN(CCCn1c(=S)[nH]c2ncccc2c1=O)c1ccccc1,-16,21,-10,6,nt
N#C/C(=C\c1ccc(N2CCCCC2)o1)C(N)=O,nt,-10,-5,-12,2
Cc1noc(C)c1NC(=O)N(C)C[C@@H]1OCCCC[C@H](C)Oc2ccc(NC(=O)CCC(F)(F)F)cc2C(=O)N([C@@H](C)CO)C[C@H]1C,-6,nt,nt,nt,nt
COc1ccc(O)c(-c2cn[nH]c2-c2cccs2)c1,1,2,nt,0,4
COc1ccc(NC(=O)N(C)C[C@@H]2Oc3ccc(NS(=O)(=O)c4ccccc4)cc3CC(=O)N([C@@H](C)CO)C[C@H]2C)cc1,6,nt,nt,nt,nt
CCOC(=O)c1ccc(N2Cc3ccccc3C2=NC(=O)c2cccc([N+](=O)[O-])c2)cc1,nt,68*,?,30,22
O=S(=O)(/N=C(/Nc1ccccn1)c1ccc(Cl)cc1)c1ccc(Cl)cc1,nt,16,27,2,nt
CC(=O)Nc1cccc(NC(=O)c2ccc(C)c([N+](=O)[O-])c2)c1,16,13,28,4,58*
CCNC(=O)C[C@@H]1CC[C@H]2[C@@H](COc3ccc(NC(=O)c4cccc(C(F)(F)F)c4)cc3C(=O)N2C)O1,-3,nt,nt,nt,nt
COc1cc2sc3cc(NCC[C@@H]4CCCN4C)ccc3c(=O)c2cc1OC,53*,nt,97*,nt,21
CC1CCN(C(=O)CSCc2ccc(Cl)cc2)CC1,49*,42,?,17,nt
CNC[C@@H]1OCCCC[C@H](C)Oc2ccc(NS(C)(=O)=O)cc2C(=O)N([C@@H](C)CO)C[C@H]1C,-7,nt,nt,nt,nt
CC1=Nc2ccccc2N=C(N)C1c1ccccc1 (centres undefined),35,35,18,18,52*
Cc1ccc(C(=O)NCC(=O)NCC(=O)OCC(=O)c2ccc(F)cc2)cc1,nt,-70,2,-62*,nt
C[C@@H]1CN([C@@H](C)CO)C(=O)c2cc(NC(=O)c3ccccc3)ccc2O[C@@H](C)CCCCO[C@@H]1CN(C)C(=O)c1ccncc1,-5,nt,nt,nt,nt
Cc1cc(C)c(NN=c2c(=O)c3ccccc3c2=O)c(C)c1,30,67*,116*,25,21
CCOc1cc(/C=C2\C(=O)N(Cc3ccc(C)cc3)C(C)=C2C(=O)OC)ccc1O,-3,77*,nt,53,-2
C[C@H](CO)N1C[C@H](C)[C@@H](CN(C)Cc2ccc(-c3ccccc3)cc2)Oc2ccc(NS(=O)(=O)c3ccccc3)cc2CC1=O,4,nt,nt,nt,nt
CCCNC(=O)N(C)C[C@H]1Oc2cc(C3=CCCC3)ccc2S(=O)(=O)N([C@H](C)CO)C[C@@H]1C,4,nt,nt,nt,nt
Cc1nc(C)c(-c2ccc(SCc3ccccc3F)nn2)s1,69*,9,76,21,10
CC(C)c1ccc(/C=N/Nc2ccc(C(=O)O)cc2)cc1,nt,-91,-67,-90*,-26
COc1ccc(NC(=O)N(C)C[C@H]2Oc3c(NS(=O)(=O)c4ccc(OC)cc4)cccc3C(=O)N([C@@H](C)CO)C[C@@H]2C)cc1,0,nt,nt,nt,nt
SMILES,esBAF inh,HSF-1 act,MITF act,HSF1 inhib,Wnt act
C[C@@H]1CN([C@H](C)CO)C(=O)c2cc(NS(=O)(=O)c3ccccc3)ccc2O[C@@H](C)CCCCO[C@H]1CN(C)Cc1ccc(C(F)(F)F)cc1,1,nt,nt,nt,nt
COCCNc1nc2sc3c(c2c(=O)n1Cc1ccco1)CCCCC3,75*,-43,39,-30,20
O=[N+]([O-])c1ccccc1N=Nc1c(O)[nH]c2ccc(F)cc12,nt,nt,25,nt,31*
O=C(CSc1c2c(nc3cc(Cl)ccc13)CCCC2)NCc1ccco1,1,?,3,48,8
CN(C)CC(=O)N1[C@@H]2Cn3c(ccc(-c4ccccc4)c3=O)[C@H]1[C@@H](C(=O)N1CCCCC1)[C@@H]2CO,-5,nt,nt,nt,nt
C[C@H]1CN([C@@H](C)CO)C(=O)c2cc(NC(=O)CCC(F)(F)F)ccc2O[C@@H]1CN(C)C(=O)Nc1ccc2c(c1)OCO2,1,nt,nt,nt,nt
